# Compounds with a hit are over-represented: about 2.2% of the library has one in this group of screens.
# IEC-6 cytotox: kills IEC-6 intestinal cells in KLF5 counter-screen. actives 0.78% (n = 290,000). IEC-6 cytotoxicity, luminescence viability. inhibition, % at 5 µM. AID 1825; in the data active = inhibition above about 22%;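 also: 0% = plate median of test compound wells and 100% = cytotoxic reference compound wells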
# APP 5UTR inh: APP translation inhibition. SH-SY5Y APP 5'UTR-luciferase reporter, luminescence. inhibition, % at 2 µM. actives 0.82% (n = 190,000). AID 1285;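 active = inhibition above a set limit, derived from the sample mean plus 3 SD, cut at about 45% in these data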
# BaF3 tox: parental Ba/F3 viability inhibition as JAK2V617F counter-screen. CellTiter-Glo ATP luminescence. inhibition, % at 5.6 µM. actives 1.1% (n = 220,000);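 active = inhibition above a per-campaign cutoff, the mean inhibition of all tested compounds plus 3 SD, cut at about 27% in these data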;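 also: 0% = DMSO wells and 100% = JAK Inhibitor I control wells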
# Ba/F3 V617F tox: reduce viability of Ba/F3 cells dependent on JAK2V617F | inhibition, % at 5.6 µM | actives 1.1% (n = 220,000) | Ba/F3 EpoR-JAK2V617F viability, ATP luminescence;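 active = inhibition above the campaign mean plus 3 SD over all tested compounds, cut at about 24% in these data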;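 also: cytokine-independent growth of Ba/F3 cells driven by EpoR plus mutant JAK2; 0% = DMSO-treated cells and 100% = JAK inhibitor I control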
# aSyn 5UTR inh: MLPCN primary screen, SNCA 5' untranslated region | alpha-synuclein 5'UTR reporter, inhibitor activity | inhibition, % (tested at 7.5 µM) | actives 0.82% (n = 300,000) | AID 1813; in the data active = inhibition above about 60%;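 also: H4 neuroglioblastoma cells stably carrying SNCA 5'UTR luciferase fusion; 0% = DMSO wells and 100% = positive control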
# KLF5 inh: suppresses KLF5 promoter-driven expression. DLD-1 KLF5 promoter-luciferase reporter, luminescence. inhibition, % at 5 µM. actives 0.23% (n = 290,000). AID 1700;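 active = inhibition above a per-plate limit of that plate's mean compound inhibition plus 3 SD, cut at about 60% in these data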;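 also: 0% = DMSO wells and 100% = LY294002 at 200 µM; higher means less KLF5 promoter-driven luciferase light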
# * = called active by the depositor; nt = not tested or not shown.
SMILES,IEC-6 cytotox,APP 5UTR inh,BaF3 tox,Ba/F3 V617F tox,aSyn 5UTR inh,KLF5 inh
COCCCNC(=S)N/N=C/c1ccc(O)cc1O,-3,nt,0,-4,-7,-12
Cc1oc(C(=O)Nc2ccc(O)cc2)cc1COc1ccccc1,5,-14,37*,9,nt,-10
COc1ccc(N/N=C(\C=N\O)C(=O)c2ccc(OC)cc2)cc1,11,88*,17,10,6,12
CC1=CC(C)(C)N(S(=O)(=O)c2ccc(C)cc2)c2ccc(C)cc21,10,50*,37*,51*,40,45
COc1ccc(CN2C3CCCC2CC(NC(=O)/C=C/c2ccccc2)C3)cc1 (stereo not drawn),-6,2,3,-1,5,8
O=C(N/N=C/C(Br)=C\c1ccccc1)c1ccc2nc[nH]c2c1,11,83*,2,3,-90,31
COC(=O)c1ccccc1NC(=O)CNc1cc(Cl)ccc1N1CCOCC1,10,-6,10,3,19,-8
Cc1ccc2c(c1)C=CC(C)N2C(=O)c1ccccc1 (stereo not drawn),-4,2,1,1,18,7
CC(=O)N1CCc2cc(S(=O)(=O)NC(C(=O)N3CCN(c4ccccc4F)CC3)C(C)C)ccc21 (stereo not drawn),nt,nt,nt,nt,-50,nt
COc1ccc2nc(/C=N/NC(=O)CCCCCNC(=O)OC(C)(C)C)ccc2c1,-5,nt,-6,0,-70,-107
c1ccc(-c2nnc(-c3ccccn3)nc2NC2CCCCC2)cc1,19,77*,94*,64*,101*,30
Cc1cccc(-n2ncc3c2CCCC3NC(=O)c2ccc[n+]([O-])c2)c1C (stereo not drawn),-6,nt,nt,nt,-7,-29
CC(C)n1c(/C=C/[C@@H](O)C[C@@H](O)CC(=O)O)c(-c2ccc(F)cc2)c2ccccc21,8,nt,nt,nt,64*,-40
OC(COc1ccc(CNCCc2ccc(C(F)(F)F)cc2)cc1)CN1CCCCC1 (stereo not drawn),99*,14,103*,102*,82*,-16
Cc1cc(-c2ccc([N+](=O)[O-])cc2)nc2ccccc12,13,-39,3,-1,-37,-2
C/C(=N\NC(=O)CCCNc1ccc(C)cc1)c1ccccn1,2,31,4,1,78*,-30
CCN(CC)CCCNC(=S)N1CCN(c2nc(-c3ccc(F)cc3)cs2)CC1,9,nt,nt,nt,133*,-10
Cc1ccc(C(=O)NC2CCN(S(=O)(=O)c3ccccc3)CC2)cc1,-7,-11,4,-3,32,-4
COc1cccc(N2CCN(C(=O)c3ccc(CS(=O)Cc4ccc(C)cc4)o3)CC2)c1 (stereo not drawn),-6,nt,nt,nt,14,1
COc1ccc(C(=O)/C=C/C(=O)N(Cc2ccccc2)C(C(=O)NC2CCCCC2)c2ccncc2)c(O)c1 (stereo not drawn),0,8,6,0,22,-18
C=CCOc1ccc(C(c2c(C)n(C)n(-c3ccccc3)c2=O)c2c(C)n(C)n(-c3ccccc3)c2=O)cc1,-4,nt,nt,nt,15,-27
CCCC(=O)NC(=S)Nc1ccc(NC(=O)C(C)C)c(OC)c1,6,2,-1,11,-11,-20
CC1(C)CC(NC(=O)C2CCCCC2)CC(C)(C)N1,2,nt,nt,nt,-10,-57
Nc1cc(=O)[nH]c(=O)n1CCCc1ccccc1,-1,nt,nt,nt,-15,-12
Cc1cccn2c(=O)c3cc(C#N)c(=N)n(CCN4CCOCC4)c3nc12,-1,47*,3,-1,-34,-28
SMILES,IEC-6 cytotox,APP 5UTR inh,BaF3 tox,Ba/F3 V617F tox,aSyn 5UTR inh,KLF5 inh
COc1ccc(C2C(C(=O)Nc3cccc(C)n3)CCC(=O)N2c2ccc(OC)cc2)cc1 (stereo not drawn),-4,-2,7,-1,73*,8
CCC1Oc2ccc(C)cc2N(CC(=O)NCc2ccco2)C1=O (stereo not drawn),-1,4,90*,1,-17,-26
Cn1nc(C(C)(C)C)cc1C(=O)NCc1ccc(N2CCCC2=O)cc1,11,-16,93*,58*,-13,10
O=C(COc1ccc(Br)cc1CNC1CCCC1)Nc1ccccc1,9,3,6,2,-8,-60
CC(=O)N1CCc2c(sc(NC(=O)c3ccc4c(c3)OCCO4)c2C#N)C1,2,59*,6,-2,-56,-21
CCCCOc1ccccc1C1CC(=O)NC2=C1C(=O)CCC2 (stereo not drawn),84*,88*,83*,82*,94*,57
Cn1c(=O)n(C)c2cc(S(=O)(=O)N3CCOCC3)ccc21,2,-11,3,2,22,-1
C=CCn1c(SCC(=O)N2CCN(CCO)CC2)nc2sc3c(c2c1=O)CCC3,-7,nt,nt,nt,8,3
COc1ccc(Nc2oc(COc3cccc(C)c3)nc2C#N)cc1,5,-4,6,1,29,-44
